# Laboratory results taken from PubChem BioAssay.
# The source made the active and inactive calls. No rule for the calls is given here.
# Biological target: Pantothenate synthetase (Mycobacterium tuberculosis (strain ATCC 25618 / H37Rv)) (UniProt P9WIL5)
# Experiment: Coupled enzyme confirmation of inhibitors against recombinant Mtb PanC (AID 375);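 also: 0% = full reaction with vehicle and 100% = no enzyme background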
# Details: coupled enzyme assay; at 10 µM, hits give high values
# Pantothenate synthetase (Mycobacterium tuberculosis (strain ATCC 25618 / H37Rv)), sequence (P9WIL5 whole entry, looked up): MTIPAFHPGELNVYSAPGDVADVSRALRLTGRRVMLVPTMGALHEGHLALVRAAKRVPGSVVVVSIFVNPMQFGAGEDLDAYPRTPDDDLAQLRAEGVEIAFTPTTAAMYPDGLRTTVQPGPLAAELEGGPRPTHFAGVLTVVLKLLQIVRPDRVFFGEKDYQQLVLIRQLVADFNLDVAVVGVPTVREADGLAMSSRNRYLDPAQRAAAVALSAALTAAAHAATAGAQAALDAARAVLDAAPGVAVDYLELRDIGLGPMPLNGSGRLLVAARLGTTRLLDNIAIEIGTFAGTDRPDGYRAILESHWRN
row,Structure (SMILES),inhibition
1,CCn1c(SCC(=O)c2ccc(C)cc2)nnc1-c1ccoc1C,2% (inactive)
2,Nc1nc(F)nc2c1ncn2[C@@H]1O[C@H](CO)[C@@H](O)[C@@H]1O,0% (inactive)
3,CCC(C(=O)OCC(=O)Nc1c(C)n(C)n(-c2ccccc2)c1=O)c1ccccc1 (centres undefined),2% (inactive)
4,Cn1c(=N)c(S(=O)(=O)c2ccc(Cl)cc2)cc2c(=O)n3ccccc3nc21,0% (inactive)
5,O=C1c2ccccc2C(Nc2ccc(F)c(Cl)c2)N1Cc1ccco1 (centres undefined),3% (inactive)
6,COc1ccc(OC)c(-c2nc3c(C)n[nH]c(=O)c3[nH]2)c1,0% (inactive)
7,CCCCCCCCNC(C)C(O)c1ccc(SC(C)C)cc1 (centres undefined),0% (inactive)
8,CCOC(=O)CN1CC23C=CC(O2)C(C(=O)Nc2ccc(OC)cc2OC)C3C1=O (centres undefined),0% (inactive)
9,O=C(CS(=O)(=O)Cc1ccccc1)Nc1nc2ccccc2s1,0% (inactive)
10,COC(=O)c1ccccc1NC(=O)c1noc2c1CC(C(C)(C)C)CC2 (centres undefined),2% (inactive)
11,Cc1ccc(Cn2c(=N)c(C(=O)NCc3ccco3)cc3c(=O)n4ccccc4nc32)cc1,1% (inactive)
12,CCCCN(C)CCCNC(=O)CC1Oc2ccccc2NC1=O (centres undefined),6% (inactive)
13,CC(=O)Nc1ccc(N=Cc2ccc[nH]2)cc1,0% (inactive)
14,COCC(C)NC(=O)NC(=O)c1ccc(Cl)cc1 (centres undefined),0% (inactive)
15,COc1ccc(C2C=C(c3ccccc3)Nc3ncnn32)cc1 (centres undefined),4% (inactive)
16,CCOC(=O)c1sc2nc(NC(=O)C3CCCCC3)sc2c1C,2% (inactive)
17,COC(=O)c1cn(NC(=O)C2CCCO2)c(=O)c2ccccc12 (centres undefined),0% (inactive)
18,N#Cc1cc2sc3nnc(-c4ccncc4)n3c2cc1C#N,0% (inactive)
19,CCc1ccc(N2CC(C(=O)OCC(=O)NC3CCS(=O)(=O)C3)CC2=O)cc1 (centres undefined),0% (inactive)
20,CS(=O)(=O)N1CCN(C(=O)c2ccc(-c3ccccc3)cc2)CC1,9% (inactive)

row,Structure (SMILES),inhibition
1,CC1(C)CC(=O)C(C=NCc2ccc3c(c2)OCO3)=C(O)C1,5% (inactive)
2,CCOc1cc2[nH]c(=O)n(CCCCC(=O)NCc3ccco3)c(=O)c2cc1OCC,6% (inactive)
3,COc1ccc(CNC(=O)CN(C(=O)c2ccc(CN3CCOCC3)o2)C2CCCC2)cc1,0% (inactive)
4,O=S(=O)(Nc1cccnc1)c1ccc2c(c1)OCCO2,1% (inactive)
5,Cc1nc(NC2=NCN(CCc3ccccc3)CN2)nc2c(C)cccc12,0% (inactive)
6,CCOC(=O)C1=C(C)NC(C)=C(C(=O)OC)C1c1cccc(Cl)c1Cl (centres undefined),4% (inactive)
7,CCCn1c(SCC(=O)NCc2ccco2)nc2c1c(=O)n(C)c(=O)n2C,11% (inactive)
8,CCCOc1ccc(C2C(C(=O)OC)=CN(CCOC)C=C2C(=O)OC)cc1,1% (inactive)
9,COc1ccc(N2C(=O)c3cccc4cccc(c34)C2=O)nn1,0% (inactive)
10,O=C(CSc1nnc(Cn2c(=O)sc3ccccc32)n1-c1ccccc1)Nc1nccs1,1% (inactive)
11,O=C(Cc1c(O)c2ccccc2[nH]c1=O)NCc1ccc(F)cc1,0% (inactive)
12,CCN(CCCCOC(=O)c1ccc(OC)c(OC)c1)C(C)Cc1ccc(OC)cc1 (centres undefined),9% (inactive)
13,COC(=O)c1ccc(COC(=O)c2c(C)nn(Cc3ccccc3Cl)c2Cl)o1,0% (inactive)
14,COC(=O)c1ccc(C)c(NS(=O)(=O)c2ccc3c(c2)OCCO3)c1,0% (inactive)
15,Cc1ccc(S(=O)(=O)NCCNC(=O)C2CCCNC2=O)cc1 (centres undefined),6% (inactive)
16,CC1=CCC2C(=O)N(c3nc(C)cc(C)n3)C(=O)C2C1 (centres undefined),0% (inactive)
17,O=C(c1csc2ccccc12)n1cccn1,0% (inactive)
18,CCOCCCNC(=O)Cn1ncc2c(=O)oc3ccccc3c21,0% (inactive)
19,Cc1ccccc1Cn1nc(C)c(NC(=O)c2noc3c2CCc2ccccc2-3)c1C,0% (inactive)
